# Publication PMC5540273 (PLoS ONE, 2017)
# What was measured:
# [1] = test system: T1, RSK1(Kin.Dom.2-C-terminal)
# T1 construct: gene RPS6KA1
# [2] = test system: T2, RSK4(Kin.Dom.2-C-terminal)
# T2 construct: gene RPS6KA6
# 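Also: kd values determined as follow-up on hits from a single-replicate KINOMEscan panel screen.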
smiles,measurement,setting,value
C[C@@H](Oc1cc(-n2cnc3ccc(NC(=O)NC(C)(C)C)cc32)sc1C(N)=O)c1ccccc1Cl [GSK346294],Kd,PLK2,0.077 µM
same,Kd,PLK3,0.15 µM
COc1ccc(COc2cc(-n3cnc4ccccc43)sc2C(N)=O)cc1 [GSK1024304],Kd,PLK2,0.25 µM
same,Kd,PLK3,0.38 µM
same,Kd,RIOK2,0.076 µM
Fc1ccc(-c2ncn(CCCN3CCOCC3)c2-c2ccccn2)cc1 [SB-211742],Kd,PRKCI,> 10 µM
Cc1cccc(-c2nc(Nc3ccc4ncsc4c3)c3ccccc3n2)n1 [GW867588],Kd,PRKD1,0.016 µM
same,Kd,PRKD2,0.022 µM
Cc1nnc(-c2ccc3occ(-c4ccc(C(C)O)cc4)c3c2)o1 (stereo not shown),Kd,RAF1,> 10 µM
O=c1cc(N2CCOCC2)nc2n(Cc3cccc4ccccc34)ccn12 [GSK2333389],Kd,RET,> 10 µM
c1ccc(-c2cc(-c3c[nH]nc3-c3ccccn3)ccn2)cc1 [GW576604],Kd,RIPK2,7.6 µM
CNc1ncnc2[nH]ncc12 [SKF-18355],Kd,ROCK1,0.38 µM
same,Kd,ROCK2,0.33 µM
CCCCCc1nc2c(N)ncnc2n1CCCCC [SKF-97255],Kd,ROCK1,0.28 µM
CC(C)(C)n1cnc2c(N)ncnc21 [SKF-97359],Kd,[1],> 10 µM
same,Kd,SgK110,> 10 µM
CN1c2ccc(NCc3ccc(F)cc3)cc2-c2c(cnn2C)S1(=O)=O,Kd,[2],> 10 µM
CN1c2ccc(CNc3ccc(F)cc3)cc2-c2c(cnn2C)S1(=O)=O,Kd,SGK2,> 10 µM
CSc1ccc(-c2cc3ncnc(SCC(=O)O)c3s2)cc1,Kd,SRPK2,> 10 µM
COc1ccc(Nc2nccc(N3CCC(NC(=O)Nc4cc(C)ccc4C)C3)n2)cc1 (stereo not shown) [GSK1379741],Kd,STK36,1.6 µM
Cn1ccc2ncnc(Oc3ccc(NC(=O)Nc4ccncc4)c(Cl)c3)c21,Kd,STK39,> 10 µM
O=C(NCCNc1ccnc(Nc2ccc(F)cc2)n1)c1cc2ccccc2s1 [GSK1379874],Kd,TESK1,> 10 µM
